Measurements published in PubChem BioAssay (EPA / NIEHS).
Calls of active or inactive are those of the source. The calls were made as follows: active = hit-call score of the fitted dose curve at least 0.9, where 1 is the maximum; inactive = score below 0.9.

Experiment: ATG_CMV_CIS: Attagene CIS-FACTORIAL HepG2 Assay for human CMV (Internal Marker) (AID 2282928);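 also: endpoint acts as a background internal control marker rather than a target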
Conditions: HepG2 CMV promoter reporter, transcription factor profiling; actives raise or lower the signal
Procedure: ATG_CIS is a cell-based, multiplexed-readout assay that uses HepG2, a human liver cell line, with measurements taken at 24 hours after chemical dosing in a 24-well plate.ATG_CMV_CIS is one of 52 assay component(s) measured or calculated from the ATG_CIS assay. It is designed to make measurements of mRNA induction, a form of inducible reporter, as detected with fluorescence intensity signals by Reverse transcription polymerase chain reaction (RT-PCR) and Capillary electrophoresis technology.Data from the assay component ATG_CMV_CIS was analyzed into 1 assay endpoint. This assay endpoint, ATG_CMV_CIS, was analyzed with bidirectional fitting relative to DMSO as the negative control and baseline of activity. Using a type of inducible reporter, measures of mRNA for gain or loss-of-signal activity can be used to understand the background control at the transcription factor-level as they relate to the gene . Furthermore, this assay endpoint can be referred to as a secondary readout, because this assay has produced multiple assay endpoints where this one serves a background control function. To generalize the intended target to other relatable targets, this assay endpoint is annotated to the background measurement intended target family, where the subfamily is internal marker.
Human liver HepG2 cells are transiently transfected with multiple reporter transcription units (MRTUs) in 6-well plates using FuGene 6 reagent (Roche; 3 ml FuGene/1 mg DNA). The MRTU constructs are regulated by a cis-regulating element (promoter). […] A major difference between the CIS and TRANS system is that in CIS activities of endogenous TFs are measured, whereas the TRANS assay evaluates changes in activities of exogenous, chimeric NR-Gal4 proteins. […] At the end of 24 hour incubation, total RNA was isolated using TriZol reagent (Invitrogen). The isolated RNA is then reverse-transcribed using oligo(dT) primer and Mo-MLV reverse transcriptase (Invitrogen) with DNAse I (Ambion) treatment for 30 min. The one-tenth of the produced cDNA was amplified by PCR using Taq DNA polymerase (Invitrogen) and two reporter sequence-specific primers. The PCR products were fluorescently labeled by primer extension with 6-arboxyfluorescein (6-FAM) 5'-labeled reporter sequence-specific primer (2 min at 95 C, 20 s at 68 C and 10 min at 72 C) and these products were digested with 5U of HpaI (New England Biolabs) for 2h at 37 C. The fragments were purified using Qiaquick PCR columns (Qiagen), analyzed on an ABI 3130xL genetic analyzer (Applied Biosystems) with peak positions identified by using a set of X-rhodamine (ROX)-labeled MapMarker1000 molecular weight standards (BioVentures). The raw capillary electrophoresis data was processed using Attagraph software (Attagene).

SMILES | AC50 | outcome
CCCCCCCCCCCCSC | 100 µM (active) | 
CC(O)C(C)O (stereo not given) |  | inactive
C=C(C)C(=O)NCCCN(C)C |  | inactive
CCOc1ccccc1OCC |  | inactive
O=C[C@@H](O)[C@H](O)[C@H](O)CO |  | inactive
Cc1ccccc1C=O |  | inactive
Nc1ccc(F)c([N+](=O)[O-])c1 |  | inactive
CC(C)OP(=O)(CP(=O)(OC(C)C)OC(C)C)OC(C)C |  | inactive
O=C1c2ccccc2C(=O)N1SC1CCCCC1 |  | inactive
Clc1ccc2c(c1)C(N1CCNCC1)=Nc1ccccc1O2 |  | inactive
CCCCc1ccc(N)cc1 |  | inactive
CCCCCCCCCCCCCOS(=O)(=O)O |  | inactive
CCCOCC(C)O (stereo not given) |  | inactive
COC(=O)c1ccc(C)cc1 |  | inactive
CCC/C=C/C=O |  | inactive
c1ccc2[nH]ccc2c1 |  | inactive
CC(C)(C)c1cc(CCC(=O)NN)cc(C(C)(C)C)c1O |  | inactive
C=CC(C)(C)O |  | inactive
OCC(CO)(CO)COCC(CO)(CO)CO |  | inactive
O=C(O)CCCCCCCCCCC(=O)O |  | inactive

SMILES | AC50 | outcome
CC(CCO)CCc1ccccc1 (stereo not given) |  | inactive
CCCCOCCOCCOCCOCCO |  | inactive
C=CC(=O)OCCOCCOCC | 48.2 µM (active) | 
CC(C)(C)NC(N)=O |  | inactive
COc1cc(C)cc(O)c1 |  | inactive
CC(=O)Nc1ccccc1O |  | inactive
CCCCC[Si](OCC)(OCC)OCC |  | inactive
O=c1[nH]c(=O)n([C@H]2CCCO2)cc1F |  | inactive
Cc1ccc(Nc2ccc(O)c3c2C(=O)c2ccccc2C3=O)cc1 |  | inactive
CCc1c(C)cc(N)c(CC)c1N |  | inactive
COc1ccc(Nc2ccccc2)c(C)c1 | 100 µM (active) | 
COc1cccc(OC)c1 |  | inactive
C=C(C)[C@@H]1CC[C@@H](C)C[C@@H]1O |  | inactive
CCCCCCCCCCCCCCCC(=O)OC[C@H](O)[C@H]1OC(=O)C(O)=C1O |  | inactive
O=S(=O)(O)c1cccc2c(S(=O)(=O)O)cccc12 |  | inactive
NC(=O)c1ccccc1Cl |  | inactive
CC(CC(C)(C)C)CC(C)(C)CC(C)(C)C (stereo not given) |  | inactive
O=S(=O)(O)NC1CCCCC1 |  | inactive
CCCCC(CC)COCCC#N (stereo not given) |  | inactive
COCCCOc1ccnc(CS(=O)c2nc3ccccc3[nH]2)c1C (stereo not given) |  | inactive
